Source: the OligoGym collection

Molecular target: MUSTN1
Experiment: pooled miR-30 sensor sort-seq; sequence = guide strand
Details: shRNA
Also: reference of the scale not given here.

Row | Sequence | sensor-assay potency score (higher = more potent)
1 | TCAAAGACAGTCTCGGTACCTG | -0.0062
2 | TTGATTTCCTGGTTCTTGGTCA | 0.114
3 | TTCTTGGTCAGGTTTCCTCGGG | -0.747
4 | TCACACTCTCGCATGACCTGGT | 0.595
5 | ACACTCTCGCATGACCTGGTAG | -0.661
6 | AGCTTGCTCACACTCTCGCATG | -2.04
7 | TTGCTCACACTCTCGCATGACC | -1.08
8 | TTCCTGGTTCTTGGTCAGGTTT | -1.77
9 | TCTTGGTCAGGTTTCCTCGGGC | 0.0366
10 | TAGGTCTTGGACTTGATTTCCT | -0.449
11 | TCGCATGACCTGGTAGGTCTTG | -0.987
12 | TTTATTGGTGCTTCCAAGGTGC | 0.442

Molecular target: MUTED
Experiment: as above
Details: shRNA

Row | Sequence | sensor-assay potency score (higher = more potent)
13 | TTTTCTGTGCTCTTCATCCACT | -0.826
14 | TTTAACATGGACCATTTGCTGT | -1.08
15 | TAAGTGGTCACTATGAATCTTT | -0.505
16 | TTGTTCTTTAAGCCTTTCCATG | -1.47
17 | TTGTCTACATTACTCATGCAGT | -0.842
18 | TAATAAACTATTGTTAACCCTG | 0.0836
19 | TTTCTAAGAAGTCTATACCTAC | -0.621
20 | TTTTTTGTCTACATTACTCATG | -0.517
21 | TTTCTCACTAGCTACTAAGTGG | -0.662
22 | TTGTTTACCATAAATCTCGAAA | -0.16
23 | TTATCTTATAAAGCTTACCCAC | -1.06
24 | TTTACATTTAACATGGACCATT | -1.07

Molecular target: MYBL1
Experiment: as above
Details: shRNA

Row | Sequence | sensor-assay potency score (higher = more potent)
25 | TTCGCTTTCTTCTAACTTCATT | -1.09
26 | TTCAAGTACAAGACTGACGTTA | 0.474
27 | TTTGATAGAATTATCAGTCCTT | 1.06
28 | TTTCTCTACACTGCTTGCCTAT | -0.646
29 | TTCTTCTTTTAAAACTTCCCGA | -0.736
30 | TAAAGGAACAGCTTCACTGTTG | -0.055
31 | TAGTAGGTGTTCTAAACCCTAC | -0.956
32 | TAGATCTTCTAATAGTAGGTGT | 0.293
33 | TTGAAGTACTACTGGTAGCTGT | 0.338
34 | TAATTTATCATCCTCGTCCCTT | -0.0916
35 | TAGAATTATCAGTCCTTCCTGG | 0.631

Molecular target: MYCBPAP
Experiment: as above
Details: shRNA

Row | Sequence | sensor-assay potency score (higher = more potent)
36 | TAGATCAGAAACAGACTCCGAT | 0.675
37 | TTGTAGGACATTGCTAACAGGT | -0.808
38 | TATGACTTTCTTGTCATCCTTT | 0.0986
39 | TTTCTTGTCTTCTTTGTCTTTG | -0.276
40 | TCTCCTTGTAGGACATTGCTAA | -0.62
